# Measured values published in the supplement of paper PMC4954754.
# ± gives the uncertainty stated by the source.
# System: HEK293T-Rex ERSE-FLuc
# Test: ERSE-FLuc reporter activation, triplicate confirmation, relative to 500 nM thapsigargin (% of thapsigargin); higher = stronger ATF6/ERSE reporter activation
# Conditions: 6.8 µM; 18 h; screen: confirmation
# Protocol: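 HEK293T-Rex cells stably expressing the ERSE-firefly luciferase (BiP promoter, ATF6-preferring) or XBP1-splicing Renilla luciferase (IRE1/XBP1s) reporter, 1536-well plates, compound at 6.8 µM for 18 hr at 37 °C; luminescence read […] and expressed as % activation = 100*(compound - median DMSO)/(median 500 nM thapsigargin - median DMSO). Primary screen was single-pass; confirmation screen in triplicate (mean ± SD).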
row,Structure (SMILES),ERSE-FLuc reporter activation
1,O=C(CCc1ccccc1)Nc1ccc(Cl)cn1,27.8 ± 4.6
2,Oc1ccc(-c2csc(-c3cccnc3)n2)cc1O,29.3 ± 1.4
3,Cc1ccc(/C=N/NC(=O)c2cccc(Cl)c2)cc1,31.9 ± 1.9
4,O=[N+]([O-])c1ccc(N/N=C/c2ccccc2O)cc1,20.7 ± 2.3
5,O=C(N/N=C/c1ccc(Cl)cc1Cl)c1ccc(O)c(O)c1,25.8 ± 6.1
6,C=CCNC(=O)c1cc(-c2cccs2)on1,72.1 ± 6
7,CCc1ccc(NC(=O)/C=C/c2ccco2)cc1,29.1 ± 4
8,Cc1nn(-c2ccc(F)cc2)c2ncc(C(=O)NCc3ccco3)c(Cl)c12,54.5 ± 3.9
9,COc1ccc(/C=C/c2nc3cc([N+](=O)[O-])ccc3s2)cc1O,25.5 ± 3.9
10,Cc1cc(C)nc(/N=C(\N)Nc2ccc(OCc3ccc(Cl)cc3)cc2)n1,59.7 ± 14
11,CCOc1ccc(NC(=O)c2cccc(F)c2)c([N+](=O)[O-])c1,25.9 ± 2.4
12,COc1cccc(-c2nc3ccc(N)cc3[nH]2)c1,32.8 ± 4.8
13,O=C1/C(=C/c2ccc(O)c(O)c2)Oc2cc(O)ccc21,26.9 ± 5.9
14,COc1ccc(/C(C)=N/OC/C(O)=C(\C#N)c2nc3ccccc3[nH]2)cc1OC,31.3 ± 11
15,O=C(c1ccccc1)c1c(O)ccc2c(C(=O)c3ccccc3)c(O)ccc12,39.3 ± 7.9
16,CC(C)CNC(=O)c1cc(-c2ccc(F)cc2)no1,26.6 ± 1.6
17,COc1ccc(C2C=C3Oc4ccccc4N=C3NN2)cc1 (stereo not given),29 ± 3.5
18,OCCNc1nc(Nc2ccc(Cl)c(Cl)c2)nc2ccccc12,87.6 ± 9.4
19,COc1ccc(-c2cc(C(=O)Nc3cc(C)ccc3O)on2)cc1OC,33.8 ± 1.9
20,O=C(NC(c1ccccc1)c1ccccc1)c1csc(-c2cnccn2)n1,30.5 ± 7.8

row,Structure (SMILES),ERSE-FLuc reporter activation
1,Cc1ccc(-c2csc(Nc3ccc(O)cc3)n2)cc1,26.7 ± 7.1
2,O=C(N/N=C/c1cccc(O)c1O)c1ccccc1I,25.6 ± 5.4
3,COc1ccc(NC(=O)/C(Cl)=C\c2ccccc2)cc1,28.6 ± 2.2
4,CCOc1cccc(C(=O)Nc2ccc(-c3nc4ccc(C(=O)c5ccccc5)cc4[nH]3)cc2)c1,28.6 ± 4.7
5,COc1cc(/C=C/c2ccc(O)c(OC)c2)ccc1O,35.9 ± 9.1
6,O=C(Nc1ccccc1O)c1ccc(NS(=O)(=O)c2cccc3cccnc23)cc1,25.6 ± 8.1
7,O=C(/C=C/c1ccco1)Nc1ccc(Br)cc1Cl,25.5 ± 1.6
8,O=C(Nc1ccc2nc(NC(=O)C3CCCCC3)sc2c1)C1CCCCC1,26.5 ± 4.1
9,O=[N+]([O-])c1ccc2nc(/C=C/c3ccccc3)[nH]c2c1,25.2 ± 1.7
10,CC(C)NC(=O)c1cc(-c2ccc(O)cc2)on1,25.8 ± 3
11,Nc1ccc2nc(/C=C/c3ccco3)[nH]c2c1,40.9 ± 9.5
12,CCCNc1ccnc(N2CCc3ccccc3C2)n1,25.7 ± 11
13,COC(=O)c1c(NC(=O)CCl)sc(C(=O)Nc2cccc([N+](=O)[O-])c2)c1C,37.6 ± 7.8
14,O=C(N/N=C/c1ccc(O)c(O)c1)c1ccc(Br)cc1,31.2 ± 2.8
15,CCCCCC(=O)Nc1ccc(C(=O)Nc2ccccc2O)cc1,44.9 ± 11
16,Nc1cn(-c2ccccc2)nc1-c1cccs1,28.6 ± 6.5
17,CC(C)c1ccc(NC(=O)/C=C/c2ccco2)cc1,26.6 ± 5.9
18,O=C(NCCc1ccc(O)cc1)c1ccc2nc(-c3csc4ccccc34)sc2c1,103 ± 23
19,Cc1ccc2nc(/C(C#N)=C/c3ccc(O)cc3)[nH]c2c1,30.3 ± 3
20,O=C(COC(=O)c1ccc(O)c(O)c1)Nc1nc(-c2ccccc2)cs1,39.3 ± 5.9
